Source: PubChem (National Center for Advancing Translational Sciences (NCATS))
An excerpt weighted towards active compounds, which were near 19% of everything screened.
Pf growth 96h – Primary qHTS for delayed death inhibitors of the malarial parasite plastid, 96 hour incubation; Potency, µM (doses to about 28.7 µM), without a hit: at the top dose activity change, negative = inhibition, hits mostly inhibitors; P. falciparum luciferase reporter growth, 96 h; 320,000 tested, 6.9% active; note: potency is the fitted concentration of half-maximal effect; % is set by controls: 0 for no effect and ±100 for the full control effect
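Luminescence readout: decreased luciferase signal marks inhibited growth of reporter-expressing P. falciparum in infected red cells (2% hematocrit, 0.05% parasitemia final), exposed to compound two generations (96 h, 37 C, 5% CO2).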
Shiga toxin inh – A qHTS for Small Molecule Inhibitors of Shiga Toxin; Vero cells, Shiga toxin protein synthesis inhibition reporter; inhibition, % at 38.7 µM; 290,000 tested, 9.2% active; AID 2315, 2010; in the data active = inhibition mostly above about 28%, no sharp cut-off; inactive = mostly below about 43%; note: 0% is about no effect
LASV entry inh – qHTS for Inhibitors of binding or entry into cells for Lassa Virus. Lassa virus pseudotype entry inhibition, cell reporter. Potency, µM (highest dose often 37.9 µM), for inactives: at the top dose activity change, negative = inhibition, usual class: inhibitors. 300,000 tested, 1.2% active; calls by dose curve; tested in HEK293 cells; note: potency is the fitted concentration of half-maximal effect; % is set by controls: 0 for no effect and ±100 for the full control effect; nearly all actives have a fitted effect of over 50% in size
CHX counter-1 – Cycloheximide Counterscreen for Small Molecule Inhibitors of Shiga Toxin; cell reporter, cycloheximide protein synthesis inhibition counterscreen; max response, %; 300,000 tested, 12% active; AID 2314, 2010; in the data active = max response mostly above about 13%, no sharp cut-off; inactive = mostly below about 14%; note: read at 38.3 µM for the half of the compounds with a filed dose; 0% is about no effect
MARV entry inh – qHTS for inhibitors of binding or entry into cells for Marburg Virus | Marburg virus pseudotyped entry inhibition, cell reporter | Potency, µM (series often up to 37.8 µM), without a hit: top-dose activity change, negative = inhibition, most hits filed as inhibitors | 300,000 tested, 1.8% active | AID 540276, 2011; calls by dose curve; tested in HEK293 cells; note: potency is the fitted concentration of half-maximal effect; % is set by controls: 0 for no effect and ±100 for the full control effect
Pf growth 48h – Primary qHTS for delayed death inhibitors of the malarial parasite plastid, 48 hour incubation | P. falciparum luciferase growth in erythrocytes, 48 h | Potency, µM (titrated, usually from 28.7 µM), for the others: at the top dose activity change, negative = inhibition, hits mostly inhibitors | 310,000 tested, 5.9% active | AID 504832, 2011; note: potency is the fitted concentration of half-maximal effect; % is set by controls: 0 for no effect and ±100 for the full control effect
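Growth was read as firefly luciferase luminescence after a 48 h, 37 C, 5% CO2 exposure of compounds to reporter-bearing P. falciparum cultures (0.1% parasitemia, 2% hematocrit final) in Albumax-supplemented RPMI 1640.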
CHX counter-2 – Cycloheximide Counterscreen for Small Molecule Inhibitors of Shiga Toxin (Confirmatory); shares compounds with Shiga toxin inh; Cycloheximide counterscreen, protein synthesis reporter, Shiga toxin assay; Potency, µM (top dose mostly 38.3 µM), for the others: at the top dose activity (activation), hits mostly activators; 510 tested, 3% active; AID 2318, 2010; calls by dose curve; note: potency is the fitted concentration of half-maximal effect; 0% is about no effect
Numbers without * were called inactive; i = inactive; ? = inconclusive; . = no result shown; ! = not confirmed by another sample; [ ] = remark or other dose. Unless noted, calls come from the whole dose curve; as a rule, active = well fitted inhibition curve with a large enough effect; inconclusive = small, poorly fitted or top-dose-only effect, or another doubt; inactive = no such curve, though single readings can be large or run the other way.

SMILES	Pf growth 96h	Shiga toxin inh	LASV entry inh	CHX counter-1	MARV entry inh	Pf growth 48h	others
O=C(Oc1ccc(OC(=O)N2CCCCC2)cc1)c1ccccc1	29%	30	9%	15	?	23%
COc1cc(-c2nnc(SCC(=O)N3CCOCC3)o2)cc(OC)c1OC	?	16	?	-2	?	17%
CC(C)C[C@@H](CN(C)N=O)N(C[C@H](Cc1ccccc1)N(CCc1ccccc1)N=O)N=O	?	-12	.	2	.	?
COc1cccc(OCCSc2nc(N)cc(N)n2)c1	8%	81	?	38*	?	.
Cc1cc(=O)n(C)c(=O)n1CCCCCCOc1cccc([N+](=O)[O-])c1	4.1µM*	-8	10%	5	-56%	-6%
Cc1cccc(Cn2cc(SCC(=O)Nc3nccs3)c3ccccc32)c1	?	23*	.	8	.	?	CHX counter-2=?
O=C(/C=C/c1ccco1)Nc1nc(-c2ccc(F)c(F)c2)cs1	1%	43	.	18*	.	?
CC(=O)c1c(C)[nH]c(C(=O)Nc2ccc(Cl)c(S(=O)(=O)N3CCOCC3)c2)c1C	4.1µM*	-6	?	0	?	4.1µM*
O=C(CSc1nc2ccccc2[nH]1)Nc1ccc(F)cc1	-8%	3	.	-6	.	.
CN1CCN(c2ccc(S(=O)(=O)N3CCCCC3)cc2NC(=O)COc2ccc(F)cc2)CC1	?	.	-23%[46.1 µM]	.	?	?
c1ccc(-n2cnc3cc(NCc4cccs4)ccc32)cc1	i	77*	?	88*	?	127%
COc1ccc(CNC(=O)CNS(=O)(=O)c2cccc(C#N)c2)cc1OC	2%	-9	8%[46.1 µM]	1	-1%[46.1 µM]	-27%[0.00184 µM]
CCOC(=O)c1sc2nc(N3CCOCC3)c3c(c2c1N)CCCC3	1µM*	-10	?	-3	2%[46.1 µM]	28%
O=C(CN1C(=O)C2CC=CCC2C1=O)Nc1nc2ccccc2[nH]1 (stereo unspecified)	19µM*	-5	-1%	2	4%	10%
Nc1c(C(=O)NCc2ccco2)sc2nc(N3CCOCC3)c3c(c12)CCCC3	?	-2	-1%	-1	-18%[46.1 µM]	9.3µM*
FC(F)(F)c1cccc(NC(=S)NCc2ccc(Cl)cc2)c1	-18%[5.75 µM]	11	-17%	-2	?	?
CC(=O)c1ccc(OCc2cc(C(=O)N3CCN(C4CCCC4)C(=O)C3)no2)cc1	.	.	3.2µM*	.	3%	.
Fc1ccc(-c2csc(N3CCOCC3)n2)cc1	72%	51*	5%[46.1 µM]	39*	?	68%
O=C(Nc1ccccc1)c1cc(-c2ccccc2Cl)no1	-21%	122*	-4%	47*	?	-54%
Cc1ccnc(SCC(=O)Nc2sc3c(c2C#N)CCC(C(C)(C)C)C3)n1 (stereo unspecified)	?	1	-24%	-6	-11%	.
O=C1NC2c3c(Cl)sc(Cl)c3C(=O)C2O1 (stereo unspecified)	.	.	3%	.	?	.
O=C(CCCOc1ccccc1)Nc1nc2ccccc2[nH]1	223%	68*	-1%	34*	?	278%
O=C(Nc1nnc(-c2ccco2)o1)c1ccc(Cl)cc1	0%	42*	-15%	29*	-4%[46.1 µM]	-26%
Nc1cc(-c2ccccc2)n2c(n1)nc1ccccc12	-4%	-4	2%	-2	?	-2%
CCOC(=O)c1ccccc1NC(=O)COC(=O)C1=COCCO1	0%	-3	3%	1	0%	-12%
SMILES	Pf growth 96h	Shiga toxin inh	LASV entry inh	CHX counter-1	MARV entry inh	Pf growth 48h	others
CCOC(=O)c1c(C)n(S(=O)(=O)c2ccc(C)cc2)c2ccc(O)c(C(=O)O)c12	0%	2	9%[46.1 µM]	-2	20%[46.1 µM]	-11%
CC(=O)N/C(=C\c1ccccc1)C(=O)Nc1ccccc1C	107%	52*	.	8	.	-8%	CHX counter-2=2%
O=C(Nc1cccnc1)c1cc(-c2ccc(Cl)c(Cl)c2)on1	?	47*	0%[46.1 µM]	21*	28%[46.1 µM]	78%
COc1ccc(CN=C2NC(=O)CC(C(=O)Nc3ccccc3C)S2)cc1 (stereo unspecified)	0%	-5	-2%	-1	?	-10%
O=C(Cn1c(=O)oc2cc(S(=O)(=O)N3CCCC3)ccc21)N1CCN(c2ccccc2F)CC1	?	-7	.	4	.	?
COc1cccc(N2CCN(C(=O)c3ccc4nc(N5CCCCC5)sc4c3)CC2)c1	?	109*	.	77*	-6%	.
O=C(CSc1nc2ccccc2nc1Cc1ccc(Cl)cc1)N1CCN(c2ccccc2)CC1	.	.	7%[46.1 µM]	.	.	.
O=C(NCCCO)/C(=C\c1ccco1)NC(=O)c1ccco1	?	38*	.	1	.	16%	CHX counter-2=-1%
CCCCOC(=O)c1ccc(N=Nc2c(C)c(C#N)c(O)[nH]c2=O)cc1	48%	47*	.	8	.	42%	CHX counter-2=?
O=C(Oc1ccc2ccc(OC(=O)N3CCCCCC3)cc2c1)N1CCCCCC1	?	40*	23%	22*	?	52%
COc1ccccc1CNC(=O)Cn1cc([N+](=O)[O-])ccc1=O	28%	50*	.	-3	.	28%	CHX counter-2=-2%
CC1CCc2c(sc(NC(=S)NC(=O)c3ccccc3)c2C#N)C1 (stereo unspecified)	51%	65*	.	21*	.	17%
c1ccc(-c2csc(N3CCSCC3)n2)cc1	?	90*	-4%[46.1 µM]	44*	11%[46.1 µM]	196%
N#Cc1c(NC(=S)NC(=O)c2ccccc2)sc2c1CCN(CCc1ccccc1)C2	2.6µM*	5	-5%	-1	-1%	4.1µM*
CN(C)NC(=S)Nc1cccc(C(F)(F)F)c1	?	6	3%	-1	19%[46.1 µM]	?
CCn1nc(CC(=O)Nc2nnc(CC(=O)N3CCCCC3)s2)c2ccccc2c1=O	0%	2	0%	3	2%	.
COc1cc2[nH]c(-c3cccc(F)c3)cc(=O)c2cc1OC	?	-14	-10%	-3	?	?
NC(=O)c1ccc(F)cc1	10%	-6	19%	-3	3%	29%
Clc1ccc2nc3c4ccccc4cnn3c2c1	?	117*	?	62*	4%[46.1 µM]	241%
